Shown are actives, neighbours in structure and some others; about 2.9% of the full set was active somewhere.
PGE2 EP2 inh = inhibitors of human EP2 prostaglandin E2 receptor; 0.52% of 260,000 active; C6 glioma cells expressing human EP2, cAMP TR-FRET; cells stimulated with saturating PGE2; inhibition, % at 25 µM;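 active = percent inhibition above 40 after rounding to a whole number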;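 note: rat C6 glioma host cells with rolipram phosphodiesterase inhibitor present; the protocol text gives 20 µM as final concentration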
SKN-1 inh = inhibitors of C. elegans SKN-1; C. elegans VP596 Pgst-4::GFP/RFP ratio, acrylamide-induced, 24 h; inhibition, % at 21.8 µM; 0.49% of 360,000 active; AID 624304;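 active = interference check ratio from 0.5 to 1.5 plus GFP to RFP signal ratio inhibition reaching or exceeding a fixed threshold, cut at about 30% in these data, passing the limit was not always enough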
EP2 mod = modulates human prostaglandin E2 receptor EP2 signaling; P43116; EP2-expressing cells, cAMP HTRF FRET, PGE2 co-stimulation; induction, % at 25 µM; 0.83% of 260,000 active;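 active = compounds whose cAMP rise, as percent of the full-agonist control response, exceeds 60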;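 note: rat C6 glioma line stably carrying human EP2 under a CMV promoter; the protocol text gives 20 µM as final concentration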
RAM inhibit = yeast RAM network inhibition; AID 868; S. cerevisiae dse1pr::URA3 reporter, 5-FOA growth OD615, 2 d; analog-sensitive cbk1-as2 kinase mutant strain; inhibition, % at 50 µM; 1.8% of 190,000 active;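 active = inhibition above a set limit, 3 SD over mean compound inhibition, cut at about 8.4% in these data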;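 note: inhibition rescues growth on 5-FOA so higher OD means more RAM inhibition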
NR1D1 modulator = modulates human Rev-erb alpha binding to DNA. activity, % at 10 µM. P20393. AID 1259318. 0.79% of 370,000 active. Rev-erbα–FITC-DNA binding, fluorescence polarization, 90 min;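 active = activity above about 14%, limit read from the data; passing the limit was not always enough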
Target sequence (P20393 whole entry, looked up): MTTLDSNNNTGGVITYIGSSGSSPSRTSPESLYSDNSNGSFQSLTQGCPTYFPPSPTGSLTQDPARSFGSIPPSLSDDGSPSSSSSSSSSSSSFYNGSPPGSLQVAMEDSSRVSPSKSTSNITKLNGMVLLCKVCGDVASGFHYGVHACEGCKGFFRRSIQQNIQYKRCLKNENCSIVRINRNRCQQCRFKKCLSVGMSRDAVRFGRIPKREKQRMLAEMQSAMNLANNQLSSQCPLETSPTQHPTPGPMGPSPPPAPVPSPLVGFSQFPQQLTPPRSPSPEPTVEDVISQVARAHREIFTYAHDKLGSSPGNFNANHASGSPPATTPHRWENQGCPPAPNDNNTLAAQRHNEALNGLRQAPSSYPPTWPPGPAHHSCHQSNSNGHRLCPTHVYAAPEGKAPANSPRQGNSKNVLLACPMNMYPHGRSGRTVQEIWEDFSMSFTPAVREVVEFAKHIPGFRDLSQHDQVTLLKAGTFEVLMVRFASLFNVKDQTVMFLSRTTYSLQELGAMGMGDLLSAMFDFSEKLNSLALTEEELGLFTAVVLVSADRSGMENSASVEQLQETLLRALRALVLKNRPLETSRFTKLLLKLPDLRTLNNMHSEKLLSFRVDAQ
PG9 binder = PG9 antibody binding by small molecule; AID 624416; inhibition, % at 6.7 µM; 0.43% of 360,000 active; TR-FRET gp120-PG9 antibody binding; in the data active = inhibition above about 8.5%
NR1D1 mod conf = confirmation of modulators of human Rev-erb alpha DNA binding; shares compounds with NR1D1 modulator; Rev-erb alpha FITC-DNA binding, fluorescence polarization, 90 min; activation, % at 25 µM; 61% of 3,000 active; AID 1259319;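 active = activation at or above a set limit, or at least 3 SD above the negative control mean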
RORg counter = affects RORgamma DNA binding in a Rev-erb alpha counter-screen; 8% of 910 active; shares compounds with NR1D1 modulator; purified RORgamma protein-FITC-DNA binding, fluorescence polarization; IC50, µM; AID 1259320;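 active = Compounds whose fitted half-maximal concentration for disrupting protein-DNA binding is below 10 micromolar; the record names Rev-erb in its text, so the target is in doubt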
Each line names hits and unclear results; the compound was inactive in the other large screens (follow-up assays come after a bar, where shown).

Cc1ccc2cc(/C=C/C(=O)c3cccs3)c(=O)[nH]c2c1	none (no result: SKN-1 inh, RAM inhibit, NR1D1 modulator, PG9 binder)
N#C/C(=C/C1=C(N2CCOCC2)C(=C/c2ccccc2)/CC1)C(=O)Nc1ccccc1F	NR1D1 modulator 19 (no result: PGE2 EP2 inh, EP2 mod, RAM inhibit) | NR1D1 mod conf 18
CCOC(=O)c1cc(-c2ccccc2)sc1NC(=O)C(C)OC(=O)c1cccnc1Cl (stereo not drawn)	NR1D1 modulator 20 | NR1D1 mod conf inactive
Cc1c(C2N3CC4(C)CN2CC(C)(C3)C4=O)c2ccccc2n1C (stereo not drawn)	NR1D1 modulator 42 | NR1D1 mod conf 69 | RORg counter inactive
Cc1ccc(CNC(=O)c2ccc(-n3cccc3)cc2)cc1	none
O=C(NC1CCCCC1)C(c1ccco1)N(C(=O)Cc1cccs1)c1cccc(F)c1 (stereo not drawn)	none (no result: SKN-1 inh, RAM inhibit, NR1D1 modulator, PG9 binder)
COCCOc1ccc(CN2CC(CN3CCOCC3)c3ccccc32)cc1OC (stereo not drawn)	none (no result: SKN-1 inh, RAM inhibit, NR1D1 modulator, PG9 binder)
CN1C(=O)CSC1=NCC12CC3CC(CC(C3)C1)C2	NR1D1 modulator 24 | NR1D1 mod conf 32 | RORg counter inactive
CCN(CC)c1ccc(C=C2SC(=S)NC2=O)cc1	NR1D1 modulator 39 (no result: PGE2 EP2 inh, EP2 mod, RAM inhibit) | NR1D1 mod conf 30 | RORg counter inactive
CCOC(=O)c1c(C)nc2ccc(Cl)cc2c1-c1ccccc1	none
CCC(=O)c1ccc(N2CCN(S(=O)(=O)c3ccccc3)CC2)c(F)c1	NR1D1 modulator 23 | NR1D1 mod conf 46 | RORg counter inactive
Cc1ncsc1C(=O)N1CCN(Cc2ccco2)C[C@@H]1C(C)C	none (no result: PGE2 EP2 inh, SKN-1 inh, RAM inhibit, NR1D1 modulator, PG9 binder)
O=C1CCc2cc(S(=O)(=O)NCC3(c4ccccc4)CCCC3)ccc2N1	none (no result: SKN-1 inh, RAM inhibit, NR1D1 modulator, PG9 binder)
CC1(C)Cc2c(sc3c2c(N)nc(=S)n3Cc2ccc(Br)cc2)CO1	NR1D1 modulator 135 (no result: RAM inhibit) | NR1D1 mod conf 95 | RORg counter inactive
O=C(Cc1ccccc1)N/N=C/c1ccc(-c2ccc([N+](=O)[O-])cc2)o1	none
O=c1[nH]c(SCc2ccc(Cl)cc2)nc2ccccc12	none
NC(=O)c1c(NC(=O)c2ccccc2)sc2c1CCc1ccccc1-2	NR1D1 modulator 47 | NR1D1 mod conf 18
Cc1c(Cl)cccc1NC(=O)Cn1cc(C(F)(F)F)cc(Cl)c1=O	NR1D1 modulator 44 | NR1D1 mod conf 43 | RORg counter inactive
CCSC1=N/C(=C\C=C2/Oc3ccccc3N2CC)C(=O)S1	NR1D1 modulator 50 (no result: RAM inhibit) | NR1D1 mod conf 46 | RORg counter inactive
COc1ccc(Cn2c(=O)[nH]c3cc(C(=O)NCCCOC(C)C)ccc3c2=O)cc1	none
CCc1ccc(/C=C/c2c([N+](=O)[O-])c(=O)n(C)c(=O)n2C)cc1	none (no result: PGE2 EP2 inh, EP2 mod, RAM inhibit)
Cn1c(SCC(=O)NC2CCCCC2)nnc1-c1ccc2c(c1)OCO2	none (no result: SKN-1 inh, RAM inhibit, NR1D1 modulator, PG9 binder)
CCOC(=O)c1cc(-c2ccccc2)sc1NC(=S)Nc1cccc(C)n1	NR1D1 modulator 26 | NR1D1 mod conf inactive
Cc1cc(C)c2[nH]c(=O)c(CN(Cc3ccccc3)S(=O)(=O)c3cccc4nsnc34)cc2c1	none (no result: SKN-1 inh, RAM inhibit, NR1D1 modulator, PG9 binder)
CC12CN3CC(C)(CN(C1)C3c1ccc(O)c(O)c1)C2 (stereo not drawn)	none (no result: SKN-1 inh, RAM inhibit, NR1D1 modulator, PG9 binder)
Cn1cc(C2N3CC4(C)CN2CC(C)(C3)C4=O)c2ccccc21 (stereo not drawn)	NR1D1 modulator 17 | NR1D1 mod conf 18
Cc1ccc(-c2cc(C(F)F)n3ncc(C(=O)N4CCCCC4C)c3n2)cc1 (stereo not drawn)	none (no result: SKN-1 inh, RAM inhibit, NR1D1 modulator, PG9 binder)
Oc1ccc2ccccc2c1N=Nc1ccccc1F	NR1D1 modulator 19 (no result: RAM inhibit) | NR1D1 mod conf inactive
COC(=O)CSc1ccc(C#N)c(SCC(=O)OC)c1	none
CC(Sc1nncs1)C(=O)Nc1ccc(Cl)cn1 (stereo not drawn)	none
C[C@H](O)Cc1cn(-c2cc3cc(C#Cc4ccsc4)ccc3oc2=O)nn1	NR1D1 modulator 18 (no result: PGE2 EP2 inh, EP2 mod, RAM inhibit) | NR1D1 mod conf inactive
C1=CCC(CN2CCN(CC3CC4C=CC3C4)CC2)CC1 (stereo not drawn)	none (no result: SKN-1 inh, RAM inhibit, NR1D1 modulator, PG9 binder)
O=S(=O)(O)c1cccc(N=Nc2c(O)ccc3ccccc23)c1	NR1D1 modulator 30 (no result: RAM inhibit) | NR1D1 mod conf inactive
CCOc1ccc2[nH]c(=O)c(CN(C(=O)Nc3ccccc3OC)C3CCCCC3)cc2c1	none (no result: SKN-1 inh, RAM inhibit, NR1D1 modulator, PG9 binder)
C=CCNC(=O)[C@H]1C[C@@H](c2ccc(OC)c(OC)c2)NS(=O)(=O)N1C	none (no result: PGE2 EP2 inh, SKN-1 inh, RAM inhibit, NR1D1 modulator, PG9 binder)
Nc1ncnc2c1cnn2-c1ccccc1	none (no result: EP2 mod)
